Test results reported in PubChem BioAssay (NCATS).
Results filed as inconclusive are left out. Entries that show only a call come without a potency. The source made the active and inactive calls. Calls come from the whole dose curve; as a rule, active = well fitted curve in the direction sought with a large enough effect; inconclusive = small, poorly fitted or top-dose-only effect, or another doubt; inactive = no such curve, though single readings can be large; an effect the other way counts as inactive or inconclusive.

Legend:
[1] = qHTS of pediatric cancer cell lines to identify multiple opportunities for drug repurposing: Primary screen for U-2 OS cells (AID 1347096); note: nearly all actives have a fitted effect of over 50% in size; note: potency is the fitted concentration of half-maximal effect
Outline: (§1)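 Cells (500-1,000/well) in growth media were settled 5 h at 37 degrees C, then given compounds for 48 h. Viability was read as CellTiter-Glo luminescence. Primary runs used MIPE at 11 points (0.78 nM-46 µM) and NPC at 8 points (0.59 nM-46 µM); follow-ups used 11 points.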

[2] = qHTS of pediatric cancer cell lines to identify multiple opportunities for drug repurposing: Primary screen for Saos-2 cells (AID 1347097); note: nearly all actives have a fitted effect of over 40% in size; note: potency is the fitted concentration of half-maximal effect
Outline: (§2)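 Plated cells (500-1,000 per well, growth media) were allowed to settle for 5 hours, treated with compound dilutions for 48 hours, then lysed with CellTiter-Glo for 15 min at room temperature before luminescence reading.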

[3] = qHTS of pediatric cancer cell lines to identify multiple opportunities for drug repurposing: Primary screen for Rh18 cells (AID 1347102); note: nearly all actives have a fitted effect of over 65% in size; note: potency is the fitted concentration of half-maximal effect
Outline: as §1

[4] = qHTS of pediatric cancer cell lines to identify multiple opportunities for drug repurposing: Primary screen for OHS-50 cells (AID 1347103); note: nearly all actives have a fitted effect of over 40% in size; note: potency is the fitted concentration of half-maximal effect
Outline: (§3)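 Cells (500-1,000/well) rested 5 h, then received compounds for 48 h; metabolically active cells were measured by CellTiter-Glo luminescence. Final concentrations spanned up to 46 µM (MIPE, 11-point) or 0.59 nM-46 µM (NPC, 8-point) in primary screens, 11-point in follow-ups.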

[5] = qHTS of pediatric cancer cell lines to identify multiple opportunities for drug repurposing: Primary screen for RD cells (AID 1347104); note: nearly all actives have a fitted effect of over 55% in size; note: potency is the fitted concentration of half-maximal effect
Outline: as §2

[6] = qHTS of pediatric cancer cell lines to identify multiple opportunities for drug repurposing: Primary screen for MG 63 (6-TG R) cells (AID 1347105); note: nearly all actives have a fitted effect of over 50% in size; note: potency is the fitted concentration of half-maximal effect
Outline: as §2

[7] = qHTS of pediatric cancer cell lines to identify multiple opportunities for drug repurposing: Primary screen for control Hh wild type fibroblast cells (AID 1347106); note: nearly all actives have a fitted effect of over 55% in size; note: potency is the fitted concentration of half-maximal effect
Outline: as §1

[8] = qHTS of pediatric cancer cell lines to identify multiple opportunities for drug repurposing: Primary screen for Rh30 cells (AID 1347107); note: nearly all actives have a fitted effect of over 75% in size; note: potency is the fitted concentration of half-maximal effect
Outline: as §1

[9] = qHTS of pediatric cancer cell lines to identify multiple opportunities for drug repurposing: Primary screen for Rh41 cells (AID 1347108); note: nearly all actives have a fitted effect of over 70% in size; note: potency is the fitted concentration of half-maximal effect
Outline: as §2

[10] = qHTS of pediatric cancer cell lines to identify multiple opportunities for drug repurposing: Confirmatory screen for NB1643 cells (AID 1347109); note: nearly all actives have a fitted effect of over 45% in size
Outline: as §1

[11] = qHTS of pediatric cancer cell lines to identify multiple opportunities for drug repurposing: Confirmatory screen for A673 cells (AID 1347110);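 note: cells exposed to compound for 48 h before the viability read; nearly all actives have a fitted effect of over 65% in size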; note: potency is the fitted concentration of half-maximal effect
Outline: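 Viability was read as ATP luminescence (CellTiter-Glo) after 48 h of compound exposure at 37 C in A673 cells seeded at 500-1,000/well. Titrations reached 46 uM final, with 11 points in the confirmatory screen. Concentration-response curves were fitted directly.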

[12] = qHTS of pediatric cancer cell lines to identify multiple opportunities for drug repurposing: Confirmatory screen for BT-12 cells (AID 1347112); note: nearly all actives have a fitted effect of over 55% in size; note: potency is the fitted concentration of half-maximal effect
Outline: as §1

[13] = qHTS of pediatric cancer cell lines to identify multiple opportunities for drug repurposing: Confirmatory screen for LAN-5 cells (AID 1347113); note: nearly all actives have a fitted effect of over 65% in size
Outline: as §1

[14] = qHTS of pediatric cancer cell lines to identify multiple opportunities for drug repurposing: Confirmatory screen for DAOY cells (AID 1347114); note: nearly all actives have a fitted effect of over 65% in size; note: potency is the fitted concentration of half-maximal effect
Outline: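 Viability measured as metabolically active cells via CellTiter-Glo luminescence following 48 hours of compound exposure, 11-point dilutions in confirmatory testing. 500-1,000 cells/well plated 5 hours before dosing; controls were DMSO and 2.3 µM bortezomib.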

[15] = qHTS of pediatric cancer cell lines to identify multiple opportunities for drug repurposing: Confirmatory screen for NB-EBc1 cells (AID 1347115);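 note: cells exposed to compound for 48 h before the viability read; nearly all actives have a fitted effect of over 45% in size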
Outline: as §1

[16] = qHTS of pediatric cancer cell lines to identify multiple opportunities for drug repurposing: Primary screen for NB1643 cells (AID 1347099); note: nearly all actives have a fitted effect of over 50% in size; note: potency is the fitted concentration of half-maximal effect
Outline: as §2

[17] = qHTS of pediatric cancer cell lines to identify multiple opportunities for drug repurposing: Primary screen for LAN-5 cells (AID 1347100); note: potency is the fitted concentration of half-maximal effect
Outline: as §1

[18] = qHTS of pediatric cancer cell lines to identify multiple opportunities for drug repurposing: Primary screen for BT-12 cells (AID 1347101); note: nearly all actives have a fitted effect of over 25% in size; note: potency is the fitted concentration of half-maximal effect
Outline: as §3

[19] = qHTS of pediatric cancer cell lines to identify multiple opportunities for drug repurposing: Primary screen for SK-N-SH cells (AID 1347098); note: nearly all actives have a fitted effect of over 65% in size; note: potency is the fitted concentration of half-maximal effect
Outline: as §3

[20] = qHTS of pediatric cancer cell lines to identify multiple opportunities for drug repurposing: Confirmatory screen for SK-N-MC cells (AID 1347111);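 note: cells exposed to compound for 48 h before the readout; nearly all actives have a fitted effect of over 70% in size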; note: potency is the fitted concentration of half-maximal effect
Outline: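 Metabolically active cells were quantified by ATP-dependent luminescence (CellTiter-Glo, 15 min at room temperature) following 48 h treatment. Cells had been plated at 500-1,000 per well and settled for 5 h beforehand.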

Structure (SMILES) | Potency [1] | Potency [2] | Potency [3] | Potency [4] | Potency [5] | Potency [6] | Potency [7] | Potency [8] | Potency [9] | Potency [10] | Potency [11] | Potency [12] | Potency [13] | Potency [14] | Potency [15] | Potency [16] | Potency [17] | Potency [18] | Potency [19] | Potency [20]
COc1cccc(Nc2c(C(N)=O)cnc3c(C)cc(S(=O)(=O)c4cccc(C(=O)N(C)C)c4)cc23)c1 | inactive | inactive | inactive | 10.6 µM (active) | inactive | inactive | inactive | inactive | inactive | inactive | inactive | inactive | inactive | inactive | inactive | – | – | – | – | –
CC(C)(O)CCc1ccc(OCc2cc(-c3cccc(OC(F)F)c3)c3ncccc3c2)cc1 | inactive | inactive | inactive | – | inactive | inactive | inactive | inactive | inactive | – | – | – | – | – | – | 18.7 µM (active) | inactive | inactive | – | –
COc1cc2c(cc1-c1c(C)noc1C)ncc1[nH]c(=O)n([C@H](C)c3ccccn3)c12 | 18.7 µM (active) | – | 5.9 µM (active) | 0.485 µM (active) | – | 1.87 µM (active) | 16.6 µM (active) | 23.5 µM (active) | 9.35 µM (active) | – | – | – | – | – | – | 11.8 µM (active) | 5.9 µM (active) | 19.3 µM (active) | 21.5 µM (active) | –
N#Cc1c(O)c2c(-c3ccc(-c4ccccc4O)cc3)csc2[nH]c1=O | inactive | inactive | inactive | inactive | inactive | inactive | – | – | – | – | – | – | – | – | – | – | inactive | inactive | – | –
O=C(O)C1(Cc2cccc(Nc3nccs3)n2)CCC(Oc2cccc(Cl)c2F)CC1 (stereo unspecified) | inactive | 14.8 µM (active) | – | 0.544 µM (active) | – | 18.7 µM (active) | inactive | – | inactive | – | – | – | – | – | – | inactive | – | – | – | –
CC(C)c1noc(N2CCC(COc3ccc(-c4ccc(S(C)(=O)=O)cc4)nc3)CC2)n1 | inactive | – | inactive | 4.32 µM (active) | – | inactive | inactive | inactive | – | – | – | – | – | – | – | inactive | inactive | – | inactive | –
Cc1cc(CN2CCN(c3c(Br)cnc4nc(-c5ccc(N6CCN(C)CC6)cc5)[nH]c34)CC2)no1 | inactive | – | 20.9 µM (active) | 30.6 µM (active) | 26.4 µM (active) | 18.7 µM (active) | inactive | – | 5.9 µM (active) | – | – | – | – | – | – | 16.6 µM (active) | 0.418 µM (active) | – | 21.5 µM (active) | –
Cc1c(C)n(Cc2ccc(-c3ccccc3C(=O)O)cc2)c2ccc(C(=O)N[C@@H](C)c3ccc([N+](=O)[O-])cc3)cc12 | inactive | – | inactive | – | 1.66 µM (active) | 18.7 µM (active) | inactive | inactive | – | inactive | – | inactive | inactive | inactive | inactive | 0.187 µM (active) | – | 0.769 µM (active) | 3.04 µM (active) | inactive
O=C(Nc1nc2cccc(-c3ccc(CN4CCS(=O)(=O)CC4)cc3)n2n1)C1CC1 | inactive | 18.7 µM (active) | – | – | – | 23.5 µM (active) | inactive | – | – | – | – | – | – | – | – | 10.5 µM (active) | – | 27.3 µM (active) | – | –
CCC1=C[C@@H]2CN(C1)Cc1c([nH]c3ccccc13)[C@@](C(=O)OC)(c1cc3c(cc1OC)N(C)[C@@H]1[C@@](O)(C(=O)OC)[C@H](OC(C)=O)[C@]4(CC)C=CCN5CC[C@]31[C@@H]54)C2 | inactive | 0.0166 µM (active) | – | 0.0432 µM (active) | 0.0187 µM (active) | – | – | inactive | – | – | 0.329 µM (active) | – | – | 0.657 µM (active) | inactive | 0.059 µM (active) | 0.0093 µM (active) | 0.0769 µM (active) | – | 5.22 µM (active)
O=C(NCCS(=O)(=O)c1ccc(C(F)(F)F)cn1)c1ccc(Cl)cc1 | inactive | inactive | inactive | – | inactive | inactive | – | inactive | – | – | – | – | – | – | – | inactive | inactive | inactive | – | –
CC1=C(CO)C(=O)O[C@@H]([C@@H](C)[C@H]2CC[C@H]3[C@@H]4C[C@H]5O[C@]56[C@@H](O)C=CC(=O)[C@]6(C)[C@@H]4CC[C@]23C)C1 | inactive | – | 2.64 µM (active) | 4.85 µM (active) | – | 0.743 µM (active) | – | 2.35 µM (active) | 1.18 µM (active) | – | 18.5 µM (active) | 10.4 µM (active) | – | inactive | inactive | 0.132 µM (active) | 0.187 µM (active) | 0.769 µM (active) | 3.41 µM (active) | inactive
CN(C1CCc2c(c3ccccc3n2CC(=O)O)C1)S(=O)(=O)c1ccc(F)cc1 (stereo unspecified) | inactive | inactive | – | – | 4.18 µM (active) | – | – | – | 3.72 µM (active) | – | – | – | – | – | – | 1.32 µM (active) | 5.26 µM (active) | – | – | –
O=C(O)[C@H](Cc1c[nH]c2ccccc12)N1C(=O)c2ccccc2C1=O | inactive | inactive | inactive | – | inactive | inactive | inactive | inactive | inactive | – | – | – | – | – | – | – | inactive | inactive | – | –
COC(=O)C1=C(C)NC(C)=C(C(=O)OCCN2CCN(C(c3ccccc3)c3ccccc3)CC2)C1c1cccc([N+](=O)[O-])c1 (stereo unspecified) | inactive | 13.3 µM (active) | 16.8 µM (active) | 15.5 µM (active) | – | inactive | inactive | inactive | – | – | – | – | – | – | – | 16.8 µM (active) | – | – | – | –
CC=CC1=C(C(=O)O)N2C(=O)[C@H](NC(=O)[C@H](N)c3ccc(O)cc3)[C@@H]2SC1 | inactive | – | inactive | – | inactive | inactive | inactive | inactive | inactive | inactive | – | inactive | inactive | inactive | inactive | 20.9 µM (active) | – | – | 19.2 µM (active) | –
